Screens deposited in PubChem BioAssay by Broad Institute.
Only some compounds are listed: those with a hit (about 6.8% of all), similar ones and a draw of the others.
Pf Dd2 inh – blocks growth of Plasmodium falciparum Dd2 parasites | activity change, % at 10 µM | P. falciparum Dd2 growth, SYBR Green, 72 h; hits give low values | 2.3% of 94,000 active | AID 1159554; in the data active = activity change below about -80%; inconclusive = no clear call, values can overlap the other calls
C diff growth – inhibitors of Clostridium difficile growth; AID 1259249; 0.25% of 86,000 active; Clostridium difficile clinical isolate growth, OD600, 24 h; hits give low values; growth activity, negative = inhibition, % at 16 µg/mL (by protocol);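 active = mean growth activity at or below -80% and every replicate also at or below -80%; inconclusive = mean at or below -80% but some replicate above -80%; inactive = mean growth activity above -80%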;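 also: 0% = DMSO wells and -100% = levofloxacin 16 µg/mL wells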
T cruzi growth-1 – T. cruzi proliferation inhibition; T. cruzi beta-gal in NIH3T3, GalScreen luminescence, 90 h; inhibition, % at 8.34 µM; 5.9% of 77,000 active;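 active = mean inhibition above about 93%, with at least 55% of replicates each passing it, limit read from the data, passing the limit was not always enough; inconclusive = only one of those two conditions holds; inactive = neither condition holds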
T cruzi growth-2 – Trypanosoma cruzi proliferation inhibition | shares compounds with T cruzi growth-1 | T. cruzi beta-gal in NIH3T3, GalScreen luminescence, 90 h | inhibition, % at 8.35 µM | 72% of 5,600 active;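 active = mean replicate inhibition above about 95% and at least 55% of replicates individually reaching it, limit read from the data; inconclusive = only one of the two criteria is met; inactive = neither criterion is met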
T cruzi growth-3 – blocks T. cruzi growth in NIH3T3 host cells; 21% of 5,600 active; AID 651740; T. cruzi beta-gal in NIH3T3, GalScreen luminescence, 90 h; inhibition, % at 2.09 µM; shares compounds with T cruzi growth-1;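 active = mean inhibition above about 95%, with at least 55% of replicates also reaching it, limit read from the data; inconclusive = meets just one of the two conditions; inactive = meets neither condition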;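 also: plate controls were neutral control median for no effect and positive control median for full effect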
NIH3T3 tox – NIH/3T3 (mouse) viability loss. NIH/3T3 viability, CellTiter-Glo ATP luminescence, 90 h. 14% of 5,600 active. cytotoxicity (signal decrease), % at 8.35 µM. shares compounds with T cruzi growth-1;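 active = mean signal decrease across replicates above about 35% based on untreated-well scatter, with enough replicates individually passing, limit read from the data; inconclusive = no rule stated though some were filed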;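 also: 0% = median of neutral control wells and 100% = median of positive control wells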
3T3 cytotox 2 – NIH/3T3 (mouse) viability loss; 56% of 5,600 active; shares compounds with T cruzi growth-1; NIH/3T3 viability, CellTiter-Glo ATP luminescence, 90 h; inhibition, % at 24.9 µM;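 active = mean loss of cell viability signal at or above a set limit, and enough replicates individually reaching it; inconclusive = meets only the mean limit or only the replicate share; inactive = meets neither condition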;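 also: 0% = median of neutral control wells and 100% = median of positive control wells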
Starred values were filed as active, the others as inactive; ? = inconclusive; . = not tested or not shown.

SMILES	Pf Dd2 inh	C diff growth	T cruzi growth-1	T cruzi growth-2	T cruzi growth-3	NIH3T3 tox	3T3 cytotox 2
C[C@@H]1CN([C@H](C)CO)C(=O)c2cc(/C=C/c3ccccc3)cnc2O[C@H]1CN(C)S(=O)(=O)c1ccccc1F	-40	0	109*	113*	59	-3	24*
CO[C@@H]1CN(C)C(=O)c2ccc(NS(C)(=O)=O)cc2OC[C@H](C)N(C(=O)C2CCOCC2)C[C@@H]1C	-1	.	12	.	.	.	.
COc1ccccc1-c1ccc2c(c1)[C@@H]1[C@@H](CCN1C(=O)C1CCOCC1)[C@@H](CO)N2	-7	-16	89	.	.	.	.
C[C@H]1CN([C@@H](C)CO)C(=O)c2cccc(NC(=O)Nc3ccc(C(F)(F)F)cc3)c2O[C@@H]1CN(C)Cc1ccc(Oc2ccccc2)cc1	-33	5	127*	96*	67	23	105*
CN(C)C(=O)c1cccc(-c2ccc3c(c2)[C@H]2[C@H](CCN2C(=O)c2ccc4c(c2)OCO4)[C@H](CO)N3)c1	-14	1	64	.	.	.	.
C[C@H](CO)N1C[C@H](C)[C@@H](CN(C)Cc2ccccc2)Oc2ccc(NC(=O)Nc3cccc4ccccc34)cc2CC1=O	-74	5	69	.	.	.	.
CO[C@@H]1CN(C)C(=O)c2ccc(NC(=O)c3cccc(F)c3)cc2OC[C@H](C)N(C)C[C@H]1C	2	.	-20	.	.	.	.
COc1ccc2c3c([nH]c2c1)[C@@H](CO)N(C(=O)c1cccnc1)CC31CCN(C(=O)NC(C)C)CC1	-65	4	.	.	.	.	.
COc1ccc(S(=O)(=O)N(C)C[C@@H]2Oc3ccc(NC(=O)CCCCCC(=O)Nc4ccccc4N)cc3C(=O)N([C@@H](C)CO)C[C@@H]2C)cc1	-47	-2	.	.	.	.	.
Cc1ccc(S(=O)(=O)N(C)C[C@@H]2OCCCC[C@H](C)Oc3ccc(NC(=O)CCC(F)(F)F)cc3C(=O)N([C@@H](C)CO)C[C@H]2C)cc1	-76	.	.	.	.	.	.
C[C@@H]1CN([C@H](C)CO)C(=O)c2cccc(NC(=O)c3ccc(-c4nccs4)cc3)c2O[C@H]1CN(C)Cc1ccc(Oc2ccccc2)cc1	-52	.	78	.	.	.	.
C[C@@H]1CN([C@@H](C)CO)C(=O)Cc2cc(NS(=O)(=O)c3cccs3)ccc2O[C@@H]1CN(C)Cc1ccc(C(=O)Nc2ccccc2N)cc1	-68	10	40	.	.	.	.
COc1ccc(-c2cnc3c(c2)C(=O)N([C@@H](C)CO)C[C@H](C)[C@@H](CN(C)S(=O)(=O)c2ccc(OC)cc2)O3)cc1	-37	.	105*	104*	58	9	?
C[C@H](CO)N1C[C@H](C)[C@H](CN(C)C)Oc2cc(-c3ccncc3)ccc2S1(=O)=O	10	-1	11	.	.	.	.
O=C(C[C@H]1C[C@@H]2c3cc(NC(=O)CC4CC4)ccc3O[C@@H]2[C@H](CO)O1)NCCc1ccccc1	-11	3	2	.	.	.	.
CO[C@H]1CN(C)C(=O)c2cc(NC(=O)c3ccc(F)cc3)ccc2OC[C@@H](C)N(C(=O)CC2CC2)C[C@@H]1C	.	.	-20	.	.	.	.
Cc1ccc(S(=O)(=O)N(C)C[C@@H]2OCCCC[C@H](C)Oc3ccc(NC(=O)Cc4ccccc4)cc3C(=O)N([C@@H](C)CO)C[C@H]2C)cc1	-79	.	58	.	.	.	.
COc1cccc(-c2ccc3c(c2)O[C@@H](CN(C)C(=O)C2CC2)[C@H](C)CN([C@@H](C)CO)S3(=O)=O)c1	-54	.	72	.	.	.	.
O=C(Nc1ccccc1F)N1CCCCN2[C@H](CO)[C@H](c3ccc(/C=C/c4ccccc4)cc3)[C@@H]2C1	-3	0	116*	96*	113*	45*	58*
O=C(NC1CCCC1)N1CCCCN2[C@H](C1)[C@H](c1ccc(-c3cncnc3)cc1)[C@@H]2CO	9	0	?	107*	-13	-22	-4
